Active and inactive are the calls of the source.
Tests used:
[1] = tested on: PRMT1 (protein arginine N-methyltransferase 1); assay: PRMT1 binders on small-molecule microarrays, primary screen, biochemical, small-molecule microarray, 635 nm fluorescence (AID 1088); conditions: small-molecule microarray binding, higher = more signal;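 further: binding of Prmt1 protein to compounds spotted on small-molecule microarray slides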
[2] = yeast growth modulation, basal conditions, primary screen, YJM789 clinical isolate, OD600, 24 h (AID 1089);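 further: growth of clinical yeast isolate S. cerevisiae YJM 789 seeded 1000 cells per well; test concentration not given here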; conditions: S. cerevisiae YJM789 growth, higher = more signal, called active from +8 up or from −8 down
[3] = fission yeast growth modulation, primary screen, strain 972, OD600, 24 h, no modulator (AID 1090);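 further: basal condition with compound alone and no growth modifier present; test concentration not given here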; conditions: S. pombe 972 growth, higher = more signal, called active from +8 up or from −8 down
[4] = S. cerevisiae growth modulation with rapamycin, primary screen, strain BY4716, OD600, 96 h (AID 1091); conditions: higher = more signal, called active from +8 up or from −8 down; further: test concentration not given here
[5] = target: Torsin-1A-interacting protein 2 (Homo sapiens) (UniProt Q8NFQ8); assay: LULL1 binders on small-molecule microarray, primary screen, cell lysate, human LULL1 lysate, 635/667 nm fluorescence (AID 1092); conditions: hLULL1 lysate binding, 635 nm fluorescence, higher = more signal;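 further: probe is lysate of COS7 cells overexpressing human LULL1; score merges per-feature 667 nm fluorescence with signal-to-noise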
[6] = E. coli growth modulation, two-sided OD650, primary screen, E. coli filamentation project, strain DRC41, 24 h (AID 1093); conditions: OD650, 24 h, higher = more signal, called active from +8 up or from −8 down;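 further: MC1000 strain lacking acrAB efflux and sulA so SOS filamentation is blocked; test concentration not given here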
[7] = small-molecule microarray binders of probe aLefty2, primary screen, biochemical, biotinylated probe, 635/667 nm fluorescence (AID 1094); conditions: higher = more signal;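 further: score merges spot fluorescence near 667 nm with spot signal-to-noise ratio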
[8] = tested on: Noggin (protein binding on small-molecule microarray); assay: Noggin binders on small-molecule microarray, primary screen, biochemical, 635/667 nm fluorescence (AID 1095); conditions: 635 nm fluorescence, higher = more signal;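 further: score merges 667 nm feature fluorescence with signal to noise over triplicate slides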
[9] = target: Neurogenic locus notch homolog protein 3 (Homo sapiens) (UniProt Q9UM47); assay: NOTCH3 binders on small-molecule microarray, primary screen, biochemical, 635/667 nm fluorescence (AID 1096); conditions: NOTCH3 binding, 635 nm fluorescence, higher = more signal
[10] = small-molecule microarray binders of probe aEGFR, primary screen, biochemical, biotinylated probe, 635/667 nm fluorescence (AID 1097); conditions: higher = more signal;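 further: probe is a biotinylated anti-EGFR antibody binding compounds printed on slides; score combines fluorescence near 667 nm and signal to noise of each spot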
[11] = tested on: Plasmodium falciparum Sir2 (PF13_0152, Sir2A); assay: pfSir2 binders on small-molecule microarrays, primary screen, biochemical, small-molecule microarray, 635 nm fluorescence (AID 1098); conditions: small-molecule microarray binding, fluorescence 635 nm; higher = more signal;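 further: score merges spot fluorescence intensity with its signal-to-noise ratio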
[12] = small-molecule microarray binders of probe aDKK1, primary screen, biochemical, biotinylated probe, 635/667 nm fluorescence (AID 1099); conditions: higher = more signal;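 further: score merges 667nm spot fluorescence with signal to noise across triplicate slides; reference of the scale not given here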
[13] = small-molecule microarray binders of probe aCHRDL2, primary screen, biochemical, biotinylated probe, 635/667 nm fluorescence (AID 1100); conditions: higher = more signal
[14] = splicing luciferase reporter signal modulators, primary screen, spliceosome inhibition project, cell-based, HEK293, splice +/- reporter (AID 1101); conditions: luminescence, 24 h, higher = more signal, called active from +8 up or from −8 down;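 further: HEK293 cells carrying a splicing-competent luciferase reporter gene; test concentration not given here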
[15] = target: Fibroblast growth factor 10 (Homo sapiens) (UniProt O15520); assay: FGF10 binders on small-molecule microarrays, primary screen, biochemical, small-molecule microarray, 635 nm fluorescence (AID 1102); conditions: FGF10 binding, fluorescence 635 nm, higher = more signal
[16] = tested on: glycogen synthase kinase-3 (GSK3A per assay name; protocol says GSK3B); assay: GSK3 binders on small-molecule microarrays, primary screen, biochemical, small-molecule microarray, 635 nm fluorescence, GSK3A (AID 1103); conditions: small-molecule microarray binding, fluorescence 635 nm; higher = more signal; further: the record names both GSK3A and GSK3B
[17] = target: Epidermal growth factor receptor (Homo sapiens) (UniProt P00533); assay: EGFR binders on small-molecule microarrays, primary screen, biochemical, small-molecule microarray, 635 nm fluorescence (AID 1104); conditions: EGFR binding, higher = more signal;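 further: score merges 667 nm emission intensity with spot signal to noise over triplicate slides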
[18] = target: Follistatin-related protein 3 (Homo sapiens) (UniProt O95633); assay: FSTL3 binders on small-molecule microarrays, primary screen, biochemical, small-molecule microarray, 635 nm fluorescence (AID 1105); conditions: FSTL3 binding, higher = more signal;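 further: score merges emission near 667 nm and signal to noise per printed spot across three slides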
[19] = target: Dickkopf-related protein 1 (Homo sapiens) (UniProt O94907); assay: DKK1 binders on small-molecule microarrays, primary screen, biochemical, small-molecule microarray, 635 nm fluorescence scan (AID 1106); conditions: DKK1 binding, higher = more signal;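 further: score merges emission near 667 nm with signal to noise over three replicate slides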
[20] = tested on: Inhibin beta A chain (activin A); assay: INHBA (activin A) binders on microarrays, primary screen, biochemical, small-molecule microarray, 635 nm fluorescence scan (AID 1107); conditions: small-molecule microarray binding, higher = more signal;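 further: mouse activin A protein probed at 4.33 µg/mL on printed slides; score merges bound-protein fluorescence near 667 nm with spot signal-to-noise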

Epidermal growth factor receptor (Homo sapiens), sequence (P00533 whole entry, looked up): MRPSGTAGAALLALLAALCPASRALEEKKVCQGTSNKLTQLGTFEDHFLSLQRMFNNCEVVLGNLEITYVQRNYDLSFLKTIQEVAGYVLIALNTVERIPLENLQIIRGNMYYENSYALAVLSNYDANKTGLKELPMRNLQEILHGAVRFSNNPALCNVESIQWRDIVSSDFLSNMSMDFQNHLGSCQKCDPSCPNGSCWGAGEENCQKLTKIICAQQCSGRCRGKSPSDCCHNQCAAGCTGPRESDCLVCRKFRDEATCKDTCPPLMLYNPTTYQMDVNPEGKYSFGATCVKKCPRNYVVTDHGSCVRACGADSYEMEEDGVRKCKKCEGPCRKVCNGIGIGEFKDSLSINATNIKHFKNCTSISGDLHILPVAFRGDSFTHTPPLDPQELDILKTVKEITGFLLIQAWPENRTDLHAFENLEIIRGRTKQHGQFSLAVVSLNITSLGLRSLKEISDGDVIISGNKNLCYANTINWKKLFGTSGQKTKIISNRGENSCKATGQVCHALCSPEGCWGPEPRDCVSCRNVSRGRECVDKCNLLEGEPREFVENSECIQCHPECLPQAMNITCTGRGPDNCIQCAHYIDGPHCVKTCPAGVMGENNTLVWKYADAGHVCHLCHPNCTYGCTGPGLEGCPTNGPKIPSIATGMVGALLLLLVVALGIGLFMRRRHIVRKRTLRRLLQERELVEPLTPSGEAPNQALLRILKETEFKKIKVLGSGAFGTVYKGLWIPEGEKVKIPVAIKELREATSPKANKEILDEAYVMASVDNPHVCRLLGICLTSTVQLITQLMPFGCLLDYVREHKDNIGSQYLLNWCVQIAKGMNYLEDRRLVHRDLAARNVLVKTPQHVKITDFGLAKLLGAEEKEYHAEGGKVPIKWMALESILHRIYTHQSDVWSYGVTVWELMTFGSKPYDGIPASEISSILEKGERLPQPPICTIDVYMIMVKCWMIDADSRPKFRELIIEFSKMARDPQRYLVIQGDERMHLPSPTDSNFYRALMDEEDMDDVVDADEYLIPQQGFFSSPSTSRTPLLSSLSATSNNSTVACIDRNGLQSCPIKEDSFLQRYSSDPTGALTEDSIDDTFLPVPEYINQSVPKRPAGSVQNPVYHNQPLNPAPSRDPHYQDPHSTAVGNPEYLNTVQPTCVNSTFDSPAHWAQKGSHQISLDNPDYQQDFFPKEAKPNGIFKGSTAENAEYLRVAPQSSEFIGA
Neurogenic locus notch homolog protein 3 (Homo sapiens), sequence (Q9UM47 whole entry, looked up): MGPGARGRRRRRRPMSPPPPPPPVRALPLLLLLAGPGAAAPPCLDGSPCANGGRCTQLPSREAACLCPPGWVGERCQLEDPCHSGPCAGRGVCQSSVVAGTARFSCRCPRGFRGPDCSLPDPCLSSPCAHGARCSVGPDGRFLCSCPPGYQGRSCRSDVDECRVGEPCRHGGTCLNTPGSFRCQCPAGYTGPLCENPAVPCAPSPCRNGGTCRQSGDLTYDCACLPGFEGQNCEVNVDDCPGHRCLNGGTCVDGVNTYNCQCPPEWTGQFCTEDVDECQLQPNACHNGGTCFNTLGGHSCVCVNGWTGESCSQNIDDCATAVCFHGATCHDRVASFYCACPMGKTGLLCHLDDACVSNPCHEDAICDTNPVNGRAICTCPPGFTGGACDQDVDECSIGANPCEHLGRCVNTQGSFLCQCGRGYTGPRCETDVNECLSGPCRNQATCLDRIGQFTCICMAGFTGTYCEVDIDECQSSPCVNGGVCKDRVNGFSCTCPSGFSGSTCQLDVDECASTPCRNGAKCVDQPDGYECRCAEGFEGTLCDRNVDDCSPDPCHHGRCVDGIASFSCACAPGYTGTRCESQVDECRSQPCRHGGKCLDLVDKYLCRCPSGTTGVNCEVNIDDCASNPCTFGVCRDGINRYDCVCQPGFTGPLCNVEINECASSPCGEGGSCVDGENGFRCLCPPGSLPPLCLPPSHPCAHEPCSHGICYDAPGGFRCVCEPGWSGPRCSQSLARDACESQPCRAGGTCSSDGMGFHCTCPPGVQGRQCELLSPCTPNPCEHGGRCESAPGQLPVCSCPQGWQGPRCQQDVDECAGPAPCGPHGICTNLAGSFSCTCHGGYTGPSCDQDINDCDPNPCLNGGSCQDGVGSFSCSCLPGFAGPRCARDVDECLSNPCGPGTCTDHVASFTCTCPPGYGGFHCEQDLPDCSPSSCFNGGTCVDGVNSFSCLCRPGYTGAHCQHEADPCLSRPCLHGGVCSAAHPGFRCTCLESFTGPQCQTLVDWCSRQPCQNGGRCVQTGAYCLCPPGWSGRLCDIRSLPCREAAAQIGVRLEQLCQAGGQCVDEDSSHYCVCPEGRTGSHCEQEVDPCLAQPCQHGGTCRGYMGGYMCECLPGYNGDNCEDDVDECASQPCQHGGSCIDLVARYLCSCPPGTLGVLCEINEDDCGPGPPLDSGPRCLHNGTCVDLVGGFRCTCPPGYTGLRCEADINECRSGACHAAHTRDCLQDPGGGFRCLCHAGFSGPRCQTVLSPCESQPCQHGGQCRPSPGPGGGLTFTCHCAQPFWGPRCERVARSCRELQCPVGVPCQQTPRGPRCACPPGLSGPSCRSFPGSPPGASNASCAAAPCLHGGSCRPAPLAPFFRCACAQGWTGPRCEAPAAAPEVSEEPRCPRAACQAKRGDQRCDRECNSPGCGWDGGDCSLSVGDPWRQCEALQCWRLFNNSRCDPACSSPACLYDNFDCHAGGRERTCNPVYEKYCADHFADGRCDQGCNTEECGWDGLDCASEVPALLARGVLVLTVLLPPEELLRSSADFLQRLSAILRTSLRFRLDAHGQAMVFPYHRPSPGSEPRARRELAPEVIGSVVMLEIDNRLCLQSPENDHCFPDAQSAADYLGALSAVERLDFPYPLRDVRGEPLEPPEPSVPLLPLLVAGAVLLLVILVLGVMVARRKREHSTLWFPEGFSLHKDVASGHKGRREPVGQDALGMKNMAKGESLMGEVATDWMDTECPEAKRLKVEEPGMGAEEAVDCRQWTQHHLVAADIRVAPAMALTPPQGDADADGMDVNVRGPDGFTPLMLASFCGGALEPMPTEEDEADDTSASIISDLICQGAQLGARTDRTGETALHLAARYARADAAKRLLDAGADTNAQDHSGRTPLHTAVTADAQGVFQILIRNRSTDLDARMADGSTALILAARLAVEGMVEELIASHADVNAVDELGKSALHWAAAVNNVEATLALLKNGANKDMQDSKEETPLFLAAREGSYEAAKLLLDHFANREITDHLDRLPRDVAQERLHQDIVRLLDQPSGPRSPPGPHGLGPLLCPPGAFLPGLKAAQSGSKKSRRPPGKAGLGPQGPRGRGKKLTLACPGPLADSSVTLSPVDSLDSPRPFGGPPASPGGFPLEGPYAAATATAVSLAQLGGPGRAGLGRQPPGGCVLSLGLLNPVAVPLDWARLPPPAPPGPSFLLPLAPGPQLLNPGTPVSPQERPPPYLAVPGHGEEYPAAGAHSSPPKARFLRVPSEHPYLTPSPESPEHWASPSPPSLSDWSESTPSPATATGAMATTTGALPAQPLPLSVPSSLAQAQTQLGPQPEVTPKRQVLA
Dickkopf-related protein 1 (Homo sapiens), sequence (O94907 whole entry, looked up): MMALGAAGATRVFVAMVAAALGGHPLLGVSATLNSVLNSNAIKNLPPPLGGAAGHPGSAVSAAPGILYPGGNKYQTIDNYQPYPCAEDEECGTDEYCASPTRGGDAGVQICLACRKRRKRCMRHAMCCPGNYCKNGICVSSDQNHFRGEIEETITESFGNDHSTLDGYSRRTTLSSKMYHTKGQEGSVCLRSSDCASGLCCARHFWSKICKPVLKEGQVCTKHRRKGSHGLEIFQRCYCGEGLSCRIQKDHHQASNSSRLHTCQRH
Torsin-1A-interacting protein 2 (Homo sapiens), sequence (Q8NFQ8 whole entry, looked up): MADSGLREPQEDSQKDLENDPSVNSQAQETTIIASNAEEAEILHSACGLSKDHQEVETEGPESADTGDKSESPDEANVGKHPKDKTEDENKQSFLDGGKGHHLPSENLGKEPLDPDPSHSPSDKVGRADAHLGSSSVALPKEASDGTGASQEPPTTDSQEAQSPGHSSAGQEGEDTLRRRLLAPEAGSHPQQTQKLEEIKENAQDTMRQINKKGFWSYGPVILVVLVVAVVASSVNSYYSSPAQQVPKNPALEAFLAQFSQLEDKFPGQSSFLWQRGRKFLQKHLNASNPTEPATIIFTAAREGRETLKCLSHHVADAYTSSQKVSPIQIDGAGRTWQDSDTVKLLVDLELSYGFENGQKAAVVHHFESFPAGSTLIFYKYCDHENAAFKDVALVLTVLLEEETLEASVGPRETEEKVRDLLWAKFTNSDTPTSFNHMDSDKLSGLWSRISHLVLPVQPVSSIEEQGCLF
Fibroblast growth factor 10 (Homo sapiens), sequence (O15520 whole entry, looked up): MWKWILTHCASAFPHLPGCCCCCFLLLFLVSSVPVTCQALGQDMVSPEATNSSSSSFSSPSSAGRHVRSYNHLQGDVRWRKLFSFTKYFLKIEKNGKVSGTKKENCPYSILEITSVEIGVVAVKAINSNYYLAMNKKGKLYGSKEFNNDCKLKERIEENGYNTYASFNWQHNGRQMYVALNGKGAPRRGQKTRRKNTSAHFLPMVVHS
Follistatin-related protein 3 (Homo sapiens), sequence (O95633 whole entry, looked up): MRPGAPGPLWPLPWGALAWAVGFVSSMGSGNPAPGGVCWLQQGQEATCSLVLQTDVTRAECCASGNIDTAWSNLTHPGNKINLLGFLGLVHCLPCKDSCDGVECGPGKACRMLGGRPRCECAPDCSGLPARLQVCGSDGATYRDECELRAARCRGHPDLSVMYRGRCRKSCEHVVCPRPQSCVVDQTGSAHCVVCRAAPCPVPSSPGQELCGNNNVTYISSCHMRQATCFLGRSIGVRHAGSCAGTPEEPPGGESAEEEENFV

| Structure (SMILES) | composite z-score [1] | z-score [2] | z-score [3] | z-score [4] | composite z-score [5] | z-score [6] | composite z-score [7] | composite z-score [8] | composite z-score [9] | composite z-score [10] | composite z-score [11] | composite z-score [12] | composite z-score [13] | z-score [14] | composite z-score [15] | composite z-score [16] | composite z-score [17] | composite z-score [18] | composite z-score [19] | composite z-score [20] |
| --- | --- | --- | --- | --- | --- | --- | --- | --- | --- | --- | --- | --- | --- | --- | --- | --- | --- | --- | --- | --- |
| CN(C)C(=O)[C@@]1(Cc2ccccc2)N=C(c2ccc(OCCCO)cc2)O[C@H]1c1ccccc1 | 0.584 | -0.826 (inactive) | -2.23 (inactive) | 0.221 (inactive) | 3.4 | 0.982 (inactive) | 0.344 | -0.642 | 0.229 | 0.642 | 1.46 | 1.26 | 1.24 | -0.24 (inactive) | 1.2 | 1.18 | -0.591 | 0.109 | -0.273 | 0.139 |
| COC(=O)C1(CC(C)C)C=C2C(=C(c3ccccc3)C(=O)C2C)CN1 (stereo not given) | -0.291 | -0.201 (inactive) | 0.424 (inactive) | 1.71 (inactive) | 2.16 | -0.326 (inactive) | 1.1 | -1.13 | 0.141 | 0.917 | 0.055 | 1.49 | 1.36 | 1.45 (inactive) | 0.896 | -0.713 | 0.233 | 0.261 | -1.19 | 1.53 |
| C[C@@H]1NC(=O)[C@@H](Cc2ccccc2)NC(=O)[C@@]23C(=O)N[C@@H](Cc4ccccc4)C2[C@H](C)[C@@]2(C)O[C@H]2C3/C=C/C/C=C\CNC1=O (stereo not given in full) | -1.06 | 0.378 (inactive) | 0.573 (inactive) | 0.783 (inactive) | 2.84 | -1.02 (inactive) | -0.218 | 0.972 | 0.354 | -0.168 | 1.02 | -0.259 | -0.17 | 0.138 (inactive) | -0.2 | -0.769 | -0.318 | 0.119 | 0.0252 | 1.16 |
| O=C1[C@H]2C=C(I)[C@H](C[C@@H]2OCCOCCO)[C@@]12CO2 | 0.582 | 0.0387 (inactive) | -0.342 (inactive) | -0.155 (inactive) | 0.6 | -0.935 (inactive) | -0.239 | 0.513 | 0.733 | -0.027 | 0.558 | -0.261 | -0.751 | -0.0672 (inactive) | 0.954 | 0.671 | 0.83 | 1.12 | 0.459 | 0.555 |
| CCOC(=O)C[C@H]1[C@H](OC(=O)c2ccc(-c3ccccc3)cc2)[C@@H](NC(=O)CC(C)C)c2cc(OCCCO)ccc2N1C(=O)c1ccc2ccccc2n1 | -0.069 | -1.13 (inactive) | -0.832 (inactive) | -0.656 (inactive) | 1.15 | -0.0583 (inactive) | -0.145 | 0.481 | 0.753 | -0.0828 | 0.988 | -0.239 | -0.39 | -0.725 (inactive) | 0.636 | 0.0685 | 0.239 | 0.47 | 0.273 | 0.0746 |
| CCN(CC)c1ccc(N2CC=CC34O[C@@H]5/C=C\CCCOC(=O)C5[C@H]3C(=O)N(C(C)CO)[C@@H]4C2=O)cc1 (stereo not given in full) | 0.428 | -0.991 (inactive) | -1.47 (inactive) | -0.497 (inactive) | 0.347 | 1.42 (inactive) | -0.243 | -0.045 | 0.204 | -0.189 | 1.03 | -0.213 | -0.445 | -0.0084 (inactive) | -0.184 | -0.208 | -0.243 | -0.232 | 0.512 | 1.03 |
| COCCOC(=O)N1C(=O)[C@@]2(c3cc(C#CCCO)ccc31)[C@H](c1ccc(OCCO)cc1)N1[C@H](c3ccccc3)[C@H](c3ccccc3)OC(=O)[C@H]1[C@@H]2C(=O)Nc1nc2ccccc2s1 | 1.42 | 1.61 (inactive) | 1.26 (inactive) | 2.48 (inactive) | 1.26 | 0.235 (inactive) | 0.151 | 1.13 | 1.08 | 0.197 | 0.755 | 0.901 | 0.771 | 1.06 (inactive) | 0.898 | 1.29 | 0.27 | 1.24 | 0.87 | 0.854 |
| CCCC=C(CCC)[C@@H](NC(=O)C(C)(C)C)c1ccc(C(=O)OC)cc1 | 0.0225 | 0.647 (inactive) | 1.51 (inactive) | 1.68 (inactive) | 3.12 | -0.447 (inactive) | 0.498 | -0.383 | 0.803 | -0.0023 | -0.0973 | 1.13 | 1.06 | -0.58 (inactive) | -0.129 | -0.107 | -0.0375 | 0.11 | -0.58 | 0.757 |
| COCC(=C=CC[C@H](O)c1ccc(CO)o1)CCO | 1.09 | 0.6 (inactive) | 0.0793 (inactive) | 0.244 (inactive) | 0.751 | -0.349 (inactive) | -0.0501 | 1.04 | 1.12 | -0.0976 | 1.39 | 0.0057 | -0.336 | 0.191 (inactive) | 1.52 | 0.654 | -0.294 | 1.19 | 0.352 | 0.569 |
| COC(=O)[C@@]1(Cc2ccc(OC)cc2)[C@H]2c3cc(C(=O)N(C)C)n(Cc4ccc(C)o4)c3C[C@H]2CN1C(=O)c1ccccc1 | 0.549 | -0.529 (inactive) | 0.805 (inactive) | 0.0527 (inactive) | 3.6 | 0.527 (inactive) | 0.347 | -0.263 | 0.916 | 0.229 | 1.34 | 0.766 | 0.923 | 4.83 (inactive) | 0.251 | 1.18 | -0.102 | 0.514 | -0.716 | 0.861 |

From PubChem BioAssay
